PubChem BioAssay AID1159580 (chemical genetic matrix, 2015)
Values joined by “and” are separate entries in the source; they are usually repeats but may differ in a detail not shown here. Equal values may be shown once. Out of some 5,500 compounds screened, about 2,000 (36%) were called active. Roughly 18% stayed inconclusive and do not appear here. Some of the results follow. Unmarked numbers belong to inactive results. No stated cut-off is given here; in the data, active means normalized growth mostly below about 0.91 (no sharp cut-off); inconclusive means no clear call, values can overlap the other calls; inactive means mostly above about 0.92.

Assay: chemical genetic growth profiling, strain panel (AID 1159580);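 further: tested at 20 µM; growth read once vehicle control cultures reached saturation at 30 °C; 1 = growth at the plate median or of vehicle wells; lower values mean less growth of the strain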
Details: S. cerevisiae deletion strains, growth OD
[1] = locus YAL013W, strain DEP1, hits give low values
[2] = locus YDR150W, strain NUM1, hits give low values
[3] = locus YGR078C, strain PAC10, hits give low values
[4] = locus YJR075W, strain HOC1, hits give low values
[5] = locus YMR263W, strain SAP30, hits give low values
[6] = locus YNL153C, strain GIM3, hits give low values
[7] = locus YNL322C, strain KRE1, hits give low values
[8] = locus YPL055C, strain LGE1, hits give low values
[9] = locus YPL241C, strain CIN2, hits give low values
[10] = locus YAL040C, strain CLN3, hits give low values
[11] = locus YCL061C, strain MRC1 (second series), hits give low values
[12] = locus YDR363W, strain ESC2, hits give low values
[13] = locus YER002W, strain NOP16, hits give low values
[14] = locus YMR307W, strain GAS1, hits give low values
[15] = locus YNL128W, strain TEP1, hits give low values
[16] = locus YNL175C, strain NOP13, hits give low values
[17] = locus YNL197C, strain WHI3, hits give low values
[18] = locus YNL224C, strain SQS1, hits give low values
[19] = locus YOR083W, strain WHI5 (second series), hits give low values

Clc1ccc(Oc2ccnc3cc(Cl)ccc23)cc1
normalized growth [1]: 0.909 (active)
normalized growth (locus YAR019C, strain CDC15, hits give low values): 0.898
normalized growth (locus YBL105C, strain PKC1, hits give low values): 0.923
normalized growth (locus YBR135W, strain CKS1, hits give low values): 0.913
normalized growth (locus YBR136W, strain MEC1, hits give low values): 0.922
normalized growth (locus YBR160W, strain CDC28, hits give low values): 0.918
normalized growth (locus YBR229C, strain ROT2, hits give low values): 0.956
normalized growth (locus YDL017W, strain CDC7, hits give low values): 0.919
normalized growth (locus YDL028C, strain MPS1, hits give low values): 0.926
normalized growth (locus YDL101C, strain DUN1, hits give low values): 0.915 and 0.93
normalized growth (locus YDL108W, strain KIN28, hits give low values): 0.921
normalized growth (locus YDL132W, strain cdc53, hits give low values): 0.91
normalized growth (locus YDL214C, strain PRR2, hits give low values): 0.745
normalized growth (locus YDR052C, strain DBF4, hits give low values): 0.918
normalized growth (locus YDR054C, strain cdc34, hits give low values): 0.894
normalized growth [2]: 0.943
normalized growth (locus YDR226W, strain ADK1, hits give low values): 0.903
normalized growth (locus YDR477W, strain SNF1, hits give low values): 0.678 (active)
normalized growth (locus YEL061C, strain CIN8, hits give low values): 0.944
normalized growth (locus YER123W, strain YCK3, hits give low values): 0.517 (active)
normalized growth (locus YER133W, strain GLC7, hits give low values): 0.613 (active)
normalized growth (locus YFL009W, strain cdc4, hits give low values): 0.903
normalized growth (locus YFL029C, strain CAK1, hits give low values): 0.898
normalized growth (locus YFR003C, strain YPI1, hits give low values): 0.916
normalized growth (locus YFR019W, strain FAB1, hits give low values): 0.893
normalized growth (locus YFR028C, strain CDC14, hits give low values): 0.908
normalized growth (locus YGR040W, strain KSS1, hits give low values): 0.67 (active)
normalized growth (locus YGR052W, strain FMP48, hits give low values): 0.659
normalized growth [3]: 0.92 (active)
normalized growth (locus YGR092W, strain DBF2, hits give low values): 0.627
normalized growth (locus YHR030C, strain SLT2, hits give low values): 0.235 (active) and 0.376 (active)
normalized growth (locus YHR079C, strain IRE1, hits give low values): 0.546
normalized growth (locus YHR082C, strain KSP1, hits give low values): 0.626
normalized growth (locus YHR087W, strain rtc3, hits give low values): 0.923
normalized growth (locus YHR205W, strain SCH9, hits give low values): 0.704
normalized growth (locus YIL147C, strain SLN1, hits give low values): 0.924
normalized growth (locus YJL095W, strain BCK1, hits give low values): 0.49 (active)
normalized growth (locus YJL128C, strain PBS2, hits give low values): 0.865
normalized growth (locus YJL157C, strain FAR1, hits give low values): 0.683 (active)
normalized growth (locus YJR016C, strain ILV3, hits give low values): 0.914
normalized growth (locus YJR043C, strain POL32, hits give low values): 0.964
normalized growth (locus YJR066W, strain TOR1 (second series), hits give low values): 0.684
normalized growth (locus YJR066W, strain TOR1, hits give low values): 0.544
normalized growth [4]: 0.804 (active)
normalized growth (locus YKL048C, strain ELM1, hits give low values): 0.888
normalized growth (locus YKL067W, strain YNK1, hits give low values): 0.735
normalized growth (locus YKL101W, strain HSL1, hits give low values): 0.772
normalized growth (locus YKL193C, strain SDS22, hits give low values): 0.911
normalized growth (locus YKL203C, strain TOR2, hits give low values): 0.68 (active)
normalized growth (locus YLR039C, strain RIC1, hits give low values): 0.779 (active)
normalized growth (locus YLR058C, strain SHM2 (second series), hits give low values): 0.951
normalized growth (locus YLR085C, strain ARP6, hits give low values): 0.499 (active)
normalized growth (locus YLR113W, strain HOG1, hits give low values): 0.379 (active)
normalized growth (locus YLR133W, strain CKI1, hits give low values): 0.772
normalized growth (locus YLR262C, strain YPT6, hits give low values): 0.817
normalized growth (locus YLR403W, strain SFP1, hits give low values): 0.675
normalized growth (locus YML070W, strain DAK1, hits give low values): 0.681
normalized growth (locus YML094W, strain GIM5, hits give low values): 0.994
normalized growth (locus YMR001C, strain CDC5, hits give low values): 0.908
normalized growth (locus YMR205C, strain PFK2 (second series), hits give low values): 0.742 (active)
normalized growth (locus YMR219W, strain ESC1, hits give low values): 0.948
normalized growth [5]: 0.945
normalized growth (locus YMR277W, strain FCP1, hits give low values): 0.915
normalized growth (locus YNL006W, strain LST8, hits give low values): 0.92
normalized growth (locus YNL020C, strain ARK1, hits give low values): 0.762
normalized growth [6]: 0.98
normalized growth (locus YNL161W, strain CBK1, hits give low values): 0.897 (active)
normalized growth (locus YNL183C, strain NPR1, hits give low values): 0.456 (active)
normalized growth (locus YNL207W, strain RIO2, hits give low values): 0.906
normalized growth (locus YNL222W, strain SSU72, hits give low values): 0.916
normalized growth (locus YNL298W, strain CLA4 (second series), hits give low values): 0.924
normalized growth (locus YNL307C, strain MCK1 (second series), hits give low values): 0.701
normalized growth [7]: 0.947
normalized growth (locus YNR030W, strain Alg12, hits give low values): 0.802 (active)
normalized growth (locus YOL078W, strain AVO1, hits give low values): 0.904
normalized growth (locus YOL136C, strain PFK27, hits give low values): 0.668 (active)
normalized growth (locus YOR061W, strain CKA2, hits give low values): 0.792
normalized growth (locus YOR119C, strain RIO1, hits give low values): 0.684 (active)
normalized growth (locus YOR231W, strain MKK1, hits give low values): 0.489 (active)
normalized growth (locus YOR329C, strain SCD5, hits give low values): 0.912
normalized growth (locus YPL031C, strain PHO85, hits give low values): 0.599 (active)
normalized growth [8]: 0.887
normalized growth (locus YPL153C, strain RAD53, hits give low values): 0.659 (active)
normalized growth (locus YPL204W, strain HRR25, hits give low values): 0.598 (active)
normalized growth (locus YPL209C, strain IPL1, hits give low values): 0.918
normalized growth [9]: 0.638 (active)
normalized growth (locus YPL256C, strain CLN2, hits give low values): 0.447 (active)
normalized growth (locus YPR025C, strain CCL1, hits give low values): 0.914
normalized growth (locus YPR106W, strain ISR1, hits give low values): 0.896
normalized growth (locus YPR111W, strain DBF20, hits give low values): 0.89
normalized growth (locus YPR135W, strain CTF4, hits give low values): 0.325 (active)
normalized growth (strain NNK1, hits give low values): 0.88 (active)
normalized growth (strain TSCII, hits give low values): 0.9

C[C@@H](Oc1ccc(Oc2cnc3ccc(Cl)cc3n2)cc1)C(=O)O
normalized growth [1]: 1.04
normalized growth [10]: 1.04
normalized growth [11]: 1
normalized growth [12]: 1.01
normalized growth [13]: 0.995
normalized growth [3]: 1.01
normalized growth (locus YGR229C, strain SMI1, hits give low values): 1.02
normalized growth [4]: 1
normalized growth [5]: 1.01
normalized growth [14]: 0.983
normalized growth [15]: 0.996
normalized growth [16]: 0.984
normalized growth [17]: 0.996
normalized growth [18]: 0.997
normalized growth [7]: 1
normalized growth [19]: 1
normalized growth [9]: 1

Clc1cnc(Oc2ccc(Oc3ncc(Cl)cc3Cl)cc2)c(Cl)c1
normalized growth [1]: 1.03
normalized growth [10]: 1.01
normalized growth [11]: 1.01
normalized growth [2]: 1.01
normalized growth [12]: 1.03
normalized growth [13]: 0.995
normalized growth [14]: 1.02
normalized growth [15]: 1.01
normalized growth [6]: 1
normalized growth [16]: 1
normalized growth [17]: 1.02
normalized growth [18]: 1.02
normalized growth [19]: 1.06
normalized growth [8]: 1.04
normalized growth [9]: 1.01
